The campaign covered roughly 360,000 compounds. About 10,000 (2.8%) were called active. Inconclusive results (about 4%) are left out. This is one part of a sample in which actives are shown more often than they occur. A number with no mark means an inactive call. Calls come from the whole dose curve; as a rule, active = well fitted inhibition curve with a large enough effect; inconclusive = small, poorly fitted or top-dose-only effect; inactive = flat fitted curve, though single readings scatter.
What follows are compounds tested against Serine/threonine-protein kinase PLK1 (Homo sapiens) (UniProt P53350) (assay: qHTS for Inhibitors of PLK1-PDB (polo-like kinase 1 - polo-box domain): Primary Screen). Conditions: Plk1 PBD binding of FITC phosphopeptide, fluorescence polarization.
Serine/threonine-protein kinase PLK1 (Homo sapiens), sequence (P53350 whole entry, looked up, the tested form may be a part): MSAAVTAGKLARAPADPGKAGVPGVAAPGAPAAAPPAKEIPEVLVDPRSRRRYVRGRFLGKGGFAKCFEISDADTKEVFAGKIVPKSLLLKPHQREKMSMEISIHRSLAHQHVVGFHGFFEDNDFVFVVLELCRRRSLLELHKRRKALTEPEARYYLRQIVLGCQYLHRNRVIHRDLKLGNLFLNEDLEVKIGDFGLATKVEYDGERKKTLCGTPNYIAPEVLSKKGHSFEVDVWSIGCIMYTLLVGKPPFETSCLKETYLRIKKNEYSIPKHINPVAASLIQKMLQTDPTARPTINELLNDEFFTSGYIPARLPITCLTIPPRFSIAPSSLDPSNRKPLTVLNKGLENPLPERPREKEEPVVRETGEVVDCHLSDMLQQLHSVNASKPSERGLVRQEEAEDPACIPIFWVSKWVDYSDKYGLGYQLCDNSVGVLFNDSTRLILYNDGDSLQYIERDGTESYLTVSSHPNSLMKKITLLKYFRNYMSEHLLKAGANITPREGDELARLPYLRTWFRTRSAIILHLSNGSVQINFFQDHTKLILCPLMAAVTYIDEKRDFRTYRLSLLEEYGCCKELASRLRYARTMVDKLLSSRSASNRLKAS
Text: The polo-like kinase 1 (Plk1) is a member of a conserved subfamily of serine / threonine protein kinases that plays a pivotal roles in cell proliferation. It has a C-terminal non-catalytic region called the polo-box domain (PBD) that plays a crucial role in the subcellular localization of the Plk1. […] Furthermore, depletion of the overexpressed Plk1 by RNAi efficiently induces apoptotic cell death in cancer and reduces tumor growth in mouse xenograft models. Thus, targeting Plk1 is an appealing strategy for anti-cancer therapy. Therefore, this project aimed to screen the Molecular Libraries Small Molecule Repository (MLSMR) using a novel approach to find inhibitors that target the Plk1 PBD instead of the conventional N-terminal catalytic domain. This project employed a fluorescence polarization (FP) assay using a FITC-conjugated phospho-9-mer (p-9-mer) peptide and purified human Plk1 PBD protein. The identified small molecule inhibitors of Plk1 PBD can then further be developed into useful tools for biomedical and clinical research that complements or replaces current relevant disease therapy. NIH Chemical Genomics Center [NCGC] NIH Molecular Libraries Probe Centers Network [MLPCN] MLPCN Grant: MH100728 Assay Submitter (PI): Kyung Lee, NCI
Four microliter of 25 nM FITC-p-9-mer + 60 nM Plk1 PBD in buffer solution (final concentrations 25 nM and 60 nM respectively) or 4 uL of 25 nM FITC-p-9-mer (final concentration 25 nM) in buffer will be dispensed into a 1,536 Greiner medium-binding black solid plate. Small molecules at final concentrations of 18 nM to 57 uM and positive control phospho-9-mer (sequence: Ac-PPLHSpTAI-NH2) at final concentrations 26 nM to 57 uM and phospho-13-mer (sequence: Ac-[…]pTAI-NH2) at final concentrations of 1 nM to 2.3 uM will be pin-transferred (23 nL) to the plate via a Kalypsys pin-tool robotics equipped with a 1,536-pin array. The reaction plate will be centrifuged for 1 min at 1000 rpm and incubated at room temperature for 10 min. The FITC fluorescence signals will be read using the PerkinElmer ViewLux plate reader at 480 / 20 nm excitation and 540 / 20 nm S and P polarization emission wavelengths. Reagent bottles will be kept submerged into 4 °C recirculating chiller bath and all liquid lines will be covered with aluminum foil to minimize degradation. Library plates will be screened starting from the lowest to the highest concentrations to minimize compound carryover. Vehicle only plates, with DMSO being pin-transferred instead of compound solutions, will be included regularly throughout the screen to record any systematic shifts in assay signal.
O=C1NC(=O)N(c2ccccc2)C(=O)/C1=C/c1ccc([N+](=O)[O-])s1 was tested, and the Potency was 2.67 µM (active).
For CC/C(=N\NC(=O)c1ccccc1O)c1c(O)n(Cc2ccccc2)c(=O)[nH]c1=O, the Potency was 16.8 µM (active).
CN(C)CC1Oc2ccccc2OC1(O)c1ccccc1 (centres undefined) was tested, and the Potency was 5.32 µM (active).
COc1ccc(CCn2c(O)c(C=NCCCn3ccnc3)c(=O)[nH]c2=O)cc1OC showed a max response, negative = inhibition of -4.17%.
For O=c1[nH]c2ccccc2n1C1CCN(C(c2ccnc3ccccc23)c2nnnn2Cc2ccccc2)CC1 (centres undefined), the max response, negative = inhibition was 3%.
In the case of CCOC(=O)C1SC2(C(F)(F)C(F)F)CC1(O)c1c(c(OC)c3occc3c1OC)O2 (centres undefined), the max response, negative = inhibition is reported as 0.906%.
For COc1ccccc1CN1CCN(C(=O)Cc2ccccc2)CC1, the max response, negative = inhibition was 3.36%.
For CCC(=O)c1ccc(OCC(=O)N2CCN(CC(=O)Nc3ccc(C)cc3)CC2)cc1, the max response, negative = inhibition was -6.03%.
Compound CCOc1ccc(-c2cc(C)[n+](CCN(CC)CC)c(-c3ccc(OCC)cc3)c2)cc1 has a max response, negative = inhibition of -4.15%.
In the case of Cc1noc(C)c1CSc1nc2cc(S(=O)(=O)N3CCOCC3)ccc2o1, the Potency is reported as 21.2 µM (active).
With CCN(CC)C(=O)c1ccc(NC(=O)c2cc(-n3cnnc3)ccc2Cl)cc1 the max response, negative = inhibition was -5.96%.
In the case of ClC(Cl)(Cl)c1ccccc1, the max response, negative = inhibition is reported as -9.92%.
CN(C)CC1CCCCC1=O (centres undefined) was tested, and the max response, negative = inhibition was -3.76%.
For COc1cc(C(=O)N2Cc3ccc(Br)cc3-n3nncc3C2)cc(OC)c1OC, the max response, negative = inhibition was -10%.
Compound COc1ccccc1N=Nc1c(O)[nH]c(=S)[nH]c1=O has a max response, negative = inhibition of 13.3%.
CC1=C(C(=O)Nc2ccccc2)SCCO1 was tested, and the max response, negative = inhibition was -5.57%.
With COc1cccc(N2C(=O)NC(=O)/C(=C\c3ccc([N+](=O)[O-])s3)C2=O)c1 the Potency was 5.32 µM (active).
CC(=CCOc1ccc2ccc(=O)oc2c1)C1=CC(=O)C(C)(C)O1 gave a max response, negative = inhibition of -1.51%.
Cn1c(C(=O)N2CCC(C(=O)N3CCC4(CC3)OCCO4)CC2)cc2sccc21 was tested, and the max response, negative = inhibition was -6.93%.
In the case of O=C(NC(c1ccc(Cl)cc1)P(=O)(Oc1ccccc1)Oc1ccccc1)OCc1ccccc1 (centres undefined), the max response, negative = inhibition is reported as 0.141%.
Work on COC(=O)C1=C(c2ccc(OCc3ccccc3)cc2)C[C@@H]2CC[C@H]1N2C(=O)NCc1cccc(F)c1 yielded a max response, negative = inhibition of -7.41%.
COCc1cc(OC(=O)N(C)C)nc(-c2ccc(C)c(Cl)c2)n1 showed a max response, negative = inhibition of -4.36%.
With CN(C)C(=O)Oc1cc(=O)n2c3c(cccc13)CCC2 the max response, negative = inhibition was -13.7%.
With CCC(C)n1c(O)c(/C=N/Nc2nc3c(c(=O)n(C)c(=O)n3C)n2C)c(=O)[nH]c1=S (centres undefined) the max response, negative = inhibition was -11.1%.
In the case of C=CC12CN(C)[C@@H]3C4CO[C@H](C[C@H]41)[C@]1(C(=O)Nc4ccccc41)[C@@H]32 (some centres undefined), the max response, negative = inhibition is reported as -7.71%.
For COc1ccccc1NC(=O)N1C[C@@H]2C[C@@H](C1)c1cccc(=O)n1C2, the max response, negative = inhibition was -7.73%.
With OC(CNC1CCCCC1)c1ccccc1 (centres undefined) the max response, negative = inhibition was -2.72%.
C/C=C/CC1(CC)C(=O)NC(=S)NC1=O gave a max response, negative = inhibition of -7.94%.
For CCOc1ccc(CN(CCCl)CCCl)cc1C(=O)OC, the Potency was 26.7 µM (active).
For CC(CC(C#N)(c1ccccc1)c1ccccc1)N1CCCCC1 (centres undefined), the max response, negative = inhibition was -6.42%.
With COc1cccc(N2C(=O)NC(=O)/C(=C\c3cn(C)c4ccccc34)C2=O)c1 the Potency was 9.47 µM (active).
With CN(C)C(=O)Oc1ccc(OCc2cccc[n+]2C)cc1 the max response, negative = inhibition was -4.14%.
Compound CCN(CC)C(=O)Oc1ccc(NC(=O)N2CCOCC2)cc1 has a max response, negative = inhibition of -7.81%.
In the case of COC(=O)C1=C(c2ccc(Cl)c(C(F)(F)F)c2)C[C@@H]2CC[C@H]1N2C(=O)NC(C)C, the max response, negative = inhibition is reported as -9.53%.
CCOC(=O)c1cccc(C2=C(CNC(=O)c3ccncc3)[C@H]3CC[C@@H](C2)N3Cc2ccccc2)c1 was tested, and the max response, negative = inhibition was -3.52%.
COc1ccc(-n2c(O)c(C(C)=Nc3ccc4c(c3)CCC4)c(=O)[nH]c2=O)cc1 showed a max response, negative = inhibition of 2.28%.
In the case of O=c1[nH]c(O)c(C=Nc2cc(F)cc(F)c2)c(=O)[nH]1, the max response, negative = inhibition is reported as -3.46%.
O=C(NCC1=C(c2ccc3ccccc3c2)C[C@@H]2CC[C@H]1N2Cc1ccco1)c1cccs1 gave a max response, negative = inhibition of -9.52%.
With O=C1NCN(c2ccccc2)C12CCN(C(c1cccs1)c1nnnn1C1CCCCC1)CC2 (centres undefined) the max response, negative = inhibition was -2.86%.
Compound CC(c1ccccc1)(c1ccccc1)c1ccncc1 has a max response, negative = inhibition of -1.65%.
For CCC(=O)OC(Cc1ccccc1)(c1ccccc1)C(C)CN(C)C (centres undefined), the max response, negative = inhibition was -11.9%.
Compound O=C(N/N=C/c1c(O)n(Cc2ccccc2)c(=O)[nH]c1=O)c1ccccc1 has a max response, negative = inhibition of -9.07%.
N#CC1=C(N)Oc2c(c(=O)oc3ccccc23)C1c1ccccc1OC(=O)c1cccs1 (centres undefined) gave a max response, negative = inhibition of -2.78%.
OC1/C(=C/c2ccc(C(F)(F)F)cc2)N2CCC1CC2 (centres undefined) showed a max response, negative = inhibition of 3.89%.
In the case of CCOC(=O)CNC(=O)N1Cc2cc(N3CCCCC3)ccc2-n2nncc2C1, the max response, negative = inhibition is reported as -3.84%.
In the case of Nc1ccc([N+](=O)[O-])cc1, the max response, negative = inhibition is reported as -16%.
For CCOC(=O)[C@]12Cc3ccccc3[C@H]1N(C1CCCCC1)C(=O)c1cc(OC)ccc12, the Potency was 10.6 µM (active).
With CCN(CC)C(=O)Oc1ccc(OC(=O)N(CC)CC)cc1 the Potency was 16.8 µM (active).
CCCCCCCCCCCCn1ccc(=N)cc1 was tested, and the max response, negative = inhibition was -4.33%.
For Cc1ccc(N(C)C(=O)Oc2cccc3ccc(C)nc23)cc1, the max response, negative = inhibition was 0.137%.
For NCCc1c[nH]c2ccc(O)cc12, the max response, negative = inhibition was -10.9%.
For COc1ccc(NC(=O)N2Cc3ccccc3-n3nncc3C2)cc1, the max response, negative = inhibition was -7.51%.
With O=C(Nc1cccc(OC(=O)N2CCCCC2)c1)N1CCOCC1 the max response, negative = inhibition was -15.9%.
O=c1c2ccccc2nc(-c2ccc(Cl)cc2Cl)n1-c1ccncc1 gave a max response, negative = inhibition of -3.78%.
With O=C(O)CCn1cc(C=C2C(=O)NC(=S)NC2=O)c(-c2cccc(Br)c2)n1 the Potency was 4.74 µM (active).
In the case of COc1ccccc1C1=NCc2nnc(CSC)n2-c2ccc(Cl)cc21, the max response, negative = inhibition is reported as 2.66%.
With CCCC[N+]1(C)C2CC(OC(=O)C(CO)c3ccccc3)CC1C1OC12 (centres undefined) the max response, negative = inhibition was -0.372%.
Cc1ccc2c(c1)=C/C(=C\c1c(O)[nH]c(=O)[nH]c1=O)C(=O)N=2 was tested, and the Potency was 11.9 µM (active).
Work on CN(C)C(=O)Oc1ccc(NC(=O)N2CCOCC2)cc1 yielded a max response, negative = inhibition of -3.11%.

Reference: PubChem BioAssay AID720504 (National Center for Advancing Translational Sciences (NCATS), 2013)
% is set by controls: 0 for no effect and ±100 for the full control effect; potency is the fitted concentration of half-maximal effect.
Note: nearly all actives have a fitted effect of over 65% in size.
Throughout, for max response, negative = inhibition: series mostly up to about 57 µM.
